KCNQ2 inh: rat KCNQ2 potassium channel inhibitors, primary screen, cell-based, CHO-K1, FluxOR thallium flux, B-score; Potassium voltage-gated channel subfamily KQT member 2 (Rattus norvegicus), O88943; 20 min; active compounds read low; B-score at 10 µM; 310,000 compounds, 1.1% hits;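 active = fluorescence ratio B-score at most minus 3 library SDs, with starting brightness B-score within 2 library SDs, cut at about -5.5 in these data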
KCNQ2 pot: potentiators of rat KCNQ2 potassium channel. CHO-K1 KCNQ2, FluxOR thallium flux fluorescence; active compounds read high. B-score at 10 µM. 310,000 compounds, 0.54% hits;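 active = fluorescence ratio B-score at least 3 SD of library B-scores, with initial fluorescence B-score within 3 of them, cut at about 5.3 in these data; same plate scores as AID 2156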;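 note: B-score of peak minus minimum over baseline fluorescence ratio after K+ and Tl+ stimulus; positive B-score means potentiation of KCNQ2 with more thallium influx and brighter signal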
Kir21 confirm: mouse Kir2.1 channel blockers, retest, confirmation, cell-based, FluxOR thallium flux, duplicate | shares compounds with KCNQ2 pot | Kir2.1-expressing cells, FluxOR thallium flux fluorescence; active compounds read low | Tl flux remaining, % of negative control (active compounds read low), % at 10 µM | 2,300 compounds, 41% hits | AID 2032, 2009;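 active = Primary-screen hit whose thallium flux fell at least 3 control SD below untreated wells in both duplicates, with normal baseline fluorescence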;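 note: 0% = blank wells without stimulus and 100% = stimulated no-compound controls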
HEK293 Tl flux: counter-screen for Kir2.1 inhibitors: effect in parental HEK293 cells; shares compounds with KCNQ2 pot; FluxOR thallium flux fluorescence; 0% = unstimulated blank wells; FluxOR signal as % of negative control (100 = no effect), % at 10 µM; 2,300 compounds, 19% hits; AID 2105;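 active = dye signal at least 3 control SD above or below untreated wells in both duplicates, raw fluorescence within 3, either direction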;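 note: percent is based on the flux ratio of peak minus minimum fluorescence over baseline F0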
CHO-K1 ctr: nonspecific thallium flux increase in parental CHO-K1, confirmation, counter-screen for KCNQ2 potentiator project, cell-based, FluxOR thallium flux, duplicate | shares compounds with KCNQ2 pot | parental CHO-K1 cells, FluxOR thallium flux fluorescence; zero = vehicle mean+3SD, 100% = vehicle-minus-blank window | activity increase over 3SD of controls, % at 10 µM | 1,200 compounds, 43% hits;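 active = signal rise of at least 3 SD above the untreated control mean, in both duplicate wells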;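 note: counter screen of KCNQ2 potentiator hits so any rise reflects channel-independent effects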
KCNQ1 sel pot: human KCNQ1 channel potentiation off-target, confirmation, selectivity assay for KCNQ2 potentiator project, cell-based, CHO, FluxOR thallium flux. CHO KCNQ1 stable, FluxOR thallium flux fluorescence; beyond 3SD, as % of vehicle-control signal. shares compounds with KCNQ2 pot. 1,200 compounds, 28% hits. activation over 3SD threshold, % at 10 µM;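 active = fluorescence ratio rise of at least 3 SD of vehicle wells above their mean, in both replicate wells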;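 note: 0% = vehicle mean plus 3 SD and 100% = vehicle minus unstimulated blank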
Target sequence (P51787 whole entry, looked up): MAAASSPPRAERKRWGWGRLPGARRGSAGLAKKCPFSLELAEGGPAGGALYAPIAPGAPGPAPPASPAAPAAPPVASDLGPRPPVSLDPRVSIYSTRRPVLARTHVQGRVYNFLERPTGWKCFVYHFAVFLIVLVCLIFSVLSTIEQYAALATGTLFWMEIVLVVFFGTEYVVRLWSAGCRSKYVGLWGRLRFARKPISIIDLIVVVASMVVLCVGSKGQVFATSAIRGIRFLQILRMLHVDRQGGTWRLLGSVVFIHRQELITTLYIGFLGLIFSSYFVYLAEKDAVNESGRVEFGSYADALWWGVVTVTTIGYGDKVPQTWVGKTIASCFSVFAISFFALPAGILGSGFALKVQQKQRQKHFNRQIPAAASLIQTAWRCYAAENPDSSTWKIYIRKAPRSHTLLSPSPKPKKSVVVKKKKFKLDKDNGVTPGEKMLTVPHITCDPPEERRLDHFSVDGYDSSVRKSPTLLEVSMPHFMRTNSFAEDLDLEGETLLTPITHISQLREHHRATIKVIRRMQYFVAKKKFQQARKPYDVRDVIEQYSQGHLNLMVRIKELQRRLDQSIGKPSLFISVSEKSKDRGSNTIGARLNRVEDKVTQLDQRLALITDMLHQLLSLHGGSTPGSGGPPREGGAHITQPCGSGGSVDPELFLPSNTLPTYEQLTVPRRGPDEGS
KCNQ2 pot conf: rat KCNQ2 channel potentiators, confirmation, cell-based, CHO, FluxOR thallium flux, duplicate; shares compounds with KCNQ2 pot; potentiation, less the hit threshold, % at 10 µM; CHO-KCNQ2 cells, FluxOR thallium flux fluorescence; 1,200 compounds, 68% hits;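 active = fluorescence ratio rising 3 SD or more over the vehicle control mean in both replicates, plus primary screen hit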;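 note: peak minus minimum thallium fluorescence divided by baseline after K/Tl stimulus; 0% = vehicle mean plus 3 SD and 100% = vehicle minus unstimulated blank difference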
Kir21 spec: mouse Kir2.1 channel activation off-target, confirmation, selectivity assay for KCNQ2 potentiator project, cell-based, HEK293, FluxOR thallium flux | shares compounds with KCNQ2 pot | HEK293 Kir2.1, FluxOR thallium flux fluorescence | activity over 3SD threshold, % at 10 µM | 1,200 compounds, 2% hits;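 active = fluorescence ratio rise of at least 3 SD above the vehicle-control mean, seen in both replicates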;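 note: 0% = vehicle mean plus 3 SD and 100% = vehicle minus no-stimulus blank window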
KCNQ2 W236L pot: potentiators of retigabine-insensitive KCNQ2 W236L, mechanism study for KCNQ2 potentiator project, cell-based, rat KCNQ2 W236L, CHO, automated patch clamp | shares compounds with KCNQ2 pot | automated patch clamp current | current increase over 3SD of negative controls (%), active compounds read high, % at 25 µM | 940 compounds, 10% hits | AID 2558, 2010;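 active = current increase at least 3 SD of the untreated controls above them in both duplicate recordings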
Active calls of the source: *; ! = a repeat was not active. An excerpt weighted towards active compounds, which were near 1.6% of everything screened.

How did O=[N+]([O-])c1ccc(Cc2cncc(O)c2)cc1 do in these assays?
KCNQ2 inh: inactive

How did Oc1ccc(N=Nc2ccc3c(c2)OCCO3)c2ncccc12 do in these assays?
KCNQ2 inh: inactive; KCNQ2 pot: 12*; Kir21 confirm: inactive; HEK293 Tl flux: inactive; CHO-K1 ctr: 2.9*; KCNQ1 sel pot: -19; KCNQ2 pot conf: -20; Kir21 spec: -35

Results for CC1CCc2c(sc3ncnc(SC(C)C(=O)NCC4CCCO4)c23)C1 (configuration not stated) ?
KCNQ2 inh: inactive; KCNQ2 pot: 0.6

Results for Cc1ccc(C(=O)NC(=O)OCCn2c(C)cnc2[N+](=O)[O-])cc1 ?
KCNQ2 inh: inactive

What do the screens show for `Cc1cccc(NC(=O)c2ccc(S(=O)(=O)N3CC(C)OC(C)C3)cc2)n1` (configuration not stated)?
KCNQ2 inh: inactive

What do the screens show for `CC(=O)Nc1ccc2nc3c(=O)n(C)c(=O)n(C)c3nc2c1`?
KCNQ2 inh: inactive

What do the screens show for `CC(=O)c1ccc([N+](=O)[O-])c(CS(=O)(=O)c2ccccc2)c1`?
KCNQ2 inh: inactive

Results for CN(C)CCCOc1ccc(C(C)(C)c2ccccc2)cc1 ?
KCNQ2 inh: inactive; Kir21 confirm: 36%*; HEK293 Tl flux: inactive

What do the screens show for `CCOC(=O)N1CCN(S(=O)(=O)N2CCCC(C(=O)NCCCN3CC(C)CC(C)C3)C2)CC1` (configuration not stated)?
KCNQ2 inh: inactive; KCNQ2 pot: 0.71

Results for NC(=NCCCCCCN=C(N)/N=C(\N)Nc1ccc(Cl)cc1)/N=C(\N)Nc1ccc(Cl)cc1 ?
KCNQ2 inh: inactive; KCNQ2 pot: 7*!; Kir21 confirm: inactive; HEK293 Tl flux: inactive; CHO-K1 ctr: 3.9*; KCNQ1 sel pot: -14; KCNQ2 pot conf: 44*; Kir21 spec: -70

What do the screens show for `COC(=O)CSc1nc2c(c(-c3ccc(C)o3)c1C#N)CCCC2`?
KCNQ2 inh: inactive; KCNQ2 pot: 22*; Kir21 confirm: inactive; HEK293 Tl flux: inactive; CHO-K1 ctr: -21; KCNQ1 sel pot: -11; KCNQ2 pot conf: 41*; Kir21 spec: -37; KCNQ2 W236L pot: inactive

What do the screens show for `CC(NS(=O)(=O)OCC(Cl)(Cl)Cl)c1ccc(Br)cc1` (configuration not stated)?
KCNQ2 inh: inactive; Kir21 confirm: 42%*; HEK293 Tl flux: inactive

How did O=C(Nc1cccc(O)c1)c1cc(S(=O)(=O)N2CCCC2)ccc1Cl do in these assays?
KCNQ2 inh: inactive; KCNQ2 pot: 5.3*; Kir21 confirm: inactive; HEK293 Tl flux: inactive; CHO-K1 ctr: 40*; KCNQ1 sel pot: -7; KCNQ2 pot conf: -12; Kir21 spec: -27

What do the screens show for `O=C(CSc1nnnn1-c1cccc2c1CCCC2)N1CCCCC1`?
KCNQ2 inh: inactive; KCNQ2 pot: 6.2*; Kir21 confirm: 70%*; HEK293 Tl flux: inactive; CHO-K1 ctr: 69*; KCNQ1 sel pot: -20; KCNQ2 pot conf: -7; Kir21 spec: -66

How did Cc1c(Br)c([N+](=O)[O-])nn1CC(=O)N1CCN(C23CC4CC(CC(C4)C2)C3)CC1 do in these assays?
KCNQ2 inh: inactive

What do the screens show for `CCCCN(C(=O)CCn1c(=O)oc2ccccc21)c1ccccc1`?
KCNQ2 inh: inactive; Kir21 confirm: 49%*; HEK293 Tl flux: inactive

Results for COc1cc(CCN2C(=O)c3cccc4cccc(c34)C2=O)c(S(=O)(=O)N2CCCCCC2)cc1OC ?
KCNQ2 inh: inactive

Results for O=C(Cc1ccccc1)N/N=C/c1cc(Br)cc(Br)c1O ?
KCNQ2 inh: inactive; KCNQ2 pot: 7*; Kir21 confirm: inactive; HEK293 Tl flux: inactive; CHO-K1 ctr: 4.9*; KCNQ1 sel pot: -25; KCNQ2 pot conf: -9; Kir21 spec: -36; KCNQ2 W236L pot: inactive

What do the screens show for `N#Cc1ccc(-c2ccc(OCC(O)CN3CCCCC3)cc2)cc1` (configuration not stated)?
KCNQ2 inh: inactive; KCNQ2 pot: 0.05

What do the screens show for `COc1cc(CNCCO)cc(Cl)c1OCc1ccccc1Cl`?
KCNQ2 inh: inactive

What do the screens show for `Cc1cccc(NC(=O)NC2CCCc3ccccc32)c1` (configuration not stated)?
KCNQ2 inh: inactive

How did COC(=O)CN1C(=O)Nc2ccc(Br)cc2C1c1ccccc1Cl (configuration not stated) do in these assays?
KCNQ2 inh: inactive; KCNQ2 pot: 15*; Kir21 confirm: inactive; HEK293 Tl flux: inactive; CHO-K1 ctr: -14; KCNQ1 sel pot: active; KCNQ2 pot conf: 38*; Kir21 spec: -37; KCNQ2 W236L pot: 6.9%*

Results for Cc1ccc(S(=O)(=O)N2c3ccccc3OCC2C(C)(C)C)cc1 (configuration not stated) ?
KCNQ2 inh: inactive

What do the screens show for `COc1ccc(-c2noc(CN(C)C(=O)c3ccoc3C)n2)cc1`?
KCNQ2 inh: inactive; KCNQ2 pot: 2.2

How did CCC(=O)N(CC)c1nc(-c2ccc(OC)cc2)cs1 do in these assays?
KCNQ2 inh: inactive; KCNQ2 pot: 2.6; Kir21 confirm: inactive; HEK293 Tl flux: inactive

How did COc1ccc(C(=O)Nc2cc3c(cc2OC)CCCC3)cc1Br do in these assays?
KCNQ2 inh: inactive

What do the screens show for `O=c1[nH]c(-c2ccc(Cl)cc2)cs1`?
KCNQ2 inh: inactive
